# Test results from PubChem BioAssay (Tox21).
# A number with no mark means an inactive call. Results filed as inconclusive are left out. Entries that show only a call come without a potency. Calls of active or inactive are those of the source. Unless noted, calls follow the shape of the full dose curve.
# Legend:
# [1] = Nuclear factor erythroid 2-related factor 2/antioxidant responsive element (Nrf2/ARE) small molecule agonists: qHTS cell viability counter screen in human keratinocytes (AID 1919968; active = well fitted curve in the direction sought with a large enough effect in the repeat runs; an effect the other way counts as inactive or inconclusive; also: nearly all actives have a fitted effect of over 55% in size)
# In short: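 KeratinoSens cells (HaCaT keratinocytes stably carrying an ARE-luciferase reporter) were seeded at 1,500 cells/well and rested 5 h at 37 C/5% CO2. They were then exposed to compounds in DMSO for 23 h. Viability was read by CellTiter-Fluor fluorescence after 1 h.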
# [2] = Nuclear factor erythroid 2-related factor 2/antioxidant responsive element (Nrf2/ARE) small molecule agonists: luciferase reporter gene qHTS assay in human keratinocytes (AID 1919969); also: nearly all actives have a fitted effect of over 35% in size; also: potency is read from the fitted curve at half-maximal effect
# [3] = biological target: Gonadotropin-releasing hormone receptor (Homo sapiens) (UniProt P30968); assay: Human gonadotropin-releasing hormone receptor (GnRHR) small molecule agonists, calcium flux assay in GnRHR-HEK293 cells (AID 1920063); also: nearly all actives have a fitted effect of over 35% in size
# In short: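 HEK293 cells stably expressing human GnRHR were plated 18 h at 37 °C, loaded with calcium dye 1 h at 37 °C, then given compound in agonist mode; fluorescence (Ex/Em 480/540) read kinetically for 3 min at 1 s intervals.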
# [4] = biological target: KiSS-1 receptor (Homo sapiens) (UniProt Q969F8); assay: Human kisspeptin (KISS1R) small molecule agonists, calcium flux assay in KISS1R-HEK293 cells (AID 1920064; active = well fitted curve in the direction sought with a large enough effect in the repeat runs; an effect the other way counts as inactive or inconclusive)
# In short: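 HEK293 cells stably expressing human KISS1R were plated 18 h at 37 °C, loaded with calcium dye for 1 h at 37 °C, then given compound by pin tool. Fluorescence (Ex/Em 480/540) was read kinetically for 3 min.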
# [5] = G protein-coupled receptor (GPCR) small molecule agonists, calcium flux assay: HEK293 wild type cell line counter screen (AID 1920065)
# In short: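 Cells were plated and cultured 18 h at 37 C/5% CO2, then loaded with calcium dye for 1 h at 37 C. Compounds in DMSO were pin-transferred in agonist mode, and fluorescence (Ex/Em 480/540) was read kinetically for 3 min at 1 s intervals.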
# [6] = p53 small molecule agonists, cell-based qHTS assay with human liver microsomes (AID 1963577)
# In short: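 p53RE-bla cells, 4,000/well, compound added after 5 h, with human liver microsomes 0.5 mg/mL and NADPH 0.5 mg/mL final; 16 h at 37 C, then LiveBLAzer 2 h RT, fluorescence.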
# [7] = p53 small molecule agonists, cell-based qHTS assay with rat liver microsomes (AID 1963578)
# In short: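 p53RE-bla cells, 4,000/well, pre-incubated 5 h, then given compounds plus rat liver microsomes (0.5 mg/mL final) and NADPH (0.5 mg/mL final). Incubation 16 h at 37 C; beta-lactamase reporter read by LiveBLAzer fluorescence after 2 h at room temperature.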
# [8] = p53 small molecule agonists, cell-based qHTS assay with human liver microsomes: qHTS cell viability counter screen (AID 1963579); also: nearly all actives have a fitted effect of over 45% in size
# In short: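 p53RE-bla cells, 4,000/well, dosed 5 hours after plating, with human liver microsomes (0.5 mg/mL final) plus NADPH (0.5 mg/mL final), 16 hours at 37 C. Viability read as CellTiter-Glo luminescence after 30 min at room temperature.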
# [9] = p53 small molecule agonists, cell-based qHTS assay with rat liver microsomes: qHTS cell viability counter screen (AID 1963580); also: nearly all actives have a fitted effect of over 45% in size
# In short: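 Viability is assessed in parallel with the p53 reporter read: HCT-116 p53RE-bla cells receive compounds plus rat microsomes and NADPH (0.5 mg/mL final apiece), incubate 16 h at 37 C, and then CellTiter-Glo luminescence is recorded.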
# [10] = p53 small molecule agonists, cell-based qHTS assay: qHTS cell viability counter screen (AID 1963581); also: nearly all actives have a fitted effect of over 45% in size
# In short: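 p53RE-bla HCT-116 cells were exposed to compounds for 16 h at 37 C; after the beta-lactamase FRET read in the same wells, CellTiter-Glo was added and luminescence (intracellular ATP) read after 30 min at room temperature.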
# [11] = p53 small molecule agonists, cell-based qHTS assay (AID 1963582; active = well fitted activation curve with a large enough effect in the signal ratio in the repeat runs, not every such curve was filed as active; the % refers to the signal ratio)
# In short: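 p53RE-bla beta-lactamase reporter cells rested 5 h at 37 C/5% CO2, then received compounds in DMSO by pin transfer and were incubated 16 h at 37 C. LiveBLAzer B/G FRET substrate was loaded for 2 h at room temperature before fluorescence reading.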
# [12] = biological target: 5-hydroxytryptamine receptor 2A (Homo sapiens) (UniProt P28223); assay: 5-hydroxytryptamine receptor 2A (HTR2A) small molecule agonists, cell-based qHTS assay (AID 1963587); also: nearly all actives have a fitted effect of over 30% in size
# In short: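 CHO cells stably expressing human HTR2A, plated 18 h, loaded with calcium dye 1 h at 37 C. Agonist mode: compounds added and intracellular calcium fluorescence recorded kinetically for 2 min at 1 sec intervals.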
# [13] = biological target: Muscarinic acetylcholine receptor M1 (Homo sapiens) (UniProt P11229); assay: Cholinergic receptor muscarinic 1 (CHRM1) small molecule antagonists, cell-based qHTS assay (AID 1963588); also: nearly all actives have a fitted effect of over 40% in size; also: potency is read from the fitted curve at half-maximal effect
# In short: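 CHRM1-CHO calcium-flux assay, antagonist mode. Cells were seeded 18 h, dye-loaded 1 h at 37 C and given compound for 5 min at RT, then acetylcholine was added at 50nM. FDSS fluorescence was read 3 min; 15 concentrations, three runs.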
# [14] = biological target: Muscarinic acetylcholine receptor M1 (Homo sapiens) (UniProt P11229); assay: Cholinergic receptor muscarinic 1 (CHRM1) small molecule agonists, cell-based qHTS assay (AID 1963589); also: nearly all actives have a fitted effect of over 35% in size
# In short: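 CHO cells stably expressing human CHRM1, seeded 18 h at 37 C/5% CO2, dye-loaded 1 h at 37 C, then given compound in agonist mode; intracellular calcium fluorescence read kinetically at 1 s intervals. Fifteen concentrations, three independent runs.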
# [15] = cAMP Responsive Elements (CRE) small molecule agonists, cell-based qHTS assay (AID 1963590)
# In short: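 CRE-bla HEK 293T cells in DMEM with 10% dialyzed FBS, NEAA, pyruvate and 25 mM HEPES were plated 18 h at 37 C/5% CO2, then exposed to compounds in DMSO for 3 h before LiveBLAzer B/G FRET substrate addition.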
# [16] = cAMP Responsive Elements (CRE) small molecule antagonists, cell-based qHTS assay (AID 1963591; active = well fitted inhibition curve with a large enough effect in the signal ratio in the repeat runs, not every such curve was filed as active; the % refers to the signal ratio)
# In short: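 CRE-bla HEK293T cells were plated 18 h at 37 °C/5% CO2, pinned with compound in DMSO, then stimulated with NKH477 at 0.25 uM final for 3 h. LiveBLAzer B/G FRET substrate was added and plates incubated 2 h at room temperature.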
# [17] = biological target: Beta-2 adrenergic receptor (Homo sapiens) (UniProt P07550); assay: Adrenergic beta2 receptor (ADRB2) small molecule antagonists, cell-based qHTS assay (AID 1963592); also: series mostly up to about 92 µM; nearly all actives have a fitted effect of over 50% in size
# In short: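 Cells (CHO, stable ADRB2 overexpression) incubated 18-20hr at 37C; compounds added from DMSO; agonist mix (1nM isoproterenol, 100uM IBMX, 25uM Ro-20-1724) added; 0.5hr RT; d2-cAMP and anti-cAMP-cryptate added; 1hr RT; 665/615 nm read.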
# [18] = biological target: D(2) dopamine receptor (Homo sapiens) (UniProt P14416); assay: Dopamine D2 receptor (DRD2) small molecule antagonists, cell-based qHTS assay (AID 1963595; active = well fitted inhibition curve with a large enough effect in the signal ratio in the repeat runs, with a control signal flat; the % refers to the signal ratio; also: potency is read from the fitted curve at half-maximal effect)
# In short: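 In this cell-based antagonist screen, compounds act for 10 min at room temperature before a 30 min challenge with 12 nM quinpirole and 200 nM NKH477. cAMP is quantified by HTRF competition in DRD2-HEK293 cells containing 0.1 mM Ro20-1724.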
# [19] = biological target: Beta-2 adrenergic receptor (Homo sapiens) (UniProt P07550); assay: Adrenergic beta2 receptor (ADRB2) small molecule agonists, cell-based qHTS assay (AID 1963593);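 also: CHO cells stably overexpressing human ADRB2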
# In short: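 CHO cells stably over-expressing ADRB2 were plated overnight at 37C, then dosed with compounds plus a stimulation mix containing 100uM IBMX and 25uM Ro-20-1724 for 0.5hr at room temperature. cAMP was measured by HTRF competition, 1hr.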
# [20] = biological target: D(2) dopamine receptor (Homo sapiens) (UniProt P14416); assay: Dopamine D2 receptor (DRD2) small molecule agonists, cell-based qHTS assay (AID 1963594); also: nearly all actives have a fitted effect of over 35% in size
# In short: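 HEK293 cells stably expressing human DRD2, pre-treated with PDE inhibitor Ro20-1724 (0.1 mM final) and compound 10 min at room temperature, then stimulated with NKH477 (200nM […]) for 30 min. cAMP read by HTRF (665/620 nm).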
# Beta-2 adrenergic receptor (Homo sapiens), sequence (P07550 whole entry, looked up): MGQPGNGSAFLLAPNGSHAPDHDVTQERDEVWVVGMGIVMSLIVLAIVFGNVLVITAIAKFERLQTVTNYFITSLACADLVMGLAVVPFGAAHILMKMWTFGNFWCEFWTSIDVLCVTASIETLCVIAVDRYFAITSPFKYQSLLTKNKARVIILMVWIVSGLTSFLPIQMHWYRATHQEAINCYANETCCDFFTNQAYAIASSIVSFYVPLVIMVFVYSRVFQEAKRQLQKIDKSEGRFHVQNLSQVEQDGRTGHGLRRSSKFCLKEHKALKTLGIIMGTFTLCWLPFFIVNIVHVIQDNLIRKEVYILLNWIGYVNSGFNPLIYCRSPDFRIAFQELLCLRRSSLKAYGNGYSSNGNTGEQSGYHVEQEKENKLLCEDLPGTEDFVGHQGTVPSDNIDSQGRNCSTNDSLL
# KiSS-1 receptor (Homo sapiens), sequence (Q969F8 whole entry, looked up): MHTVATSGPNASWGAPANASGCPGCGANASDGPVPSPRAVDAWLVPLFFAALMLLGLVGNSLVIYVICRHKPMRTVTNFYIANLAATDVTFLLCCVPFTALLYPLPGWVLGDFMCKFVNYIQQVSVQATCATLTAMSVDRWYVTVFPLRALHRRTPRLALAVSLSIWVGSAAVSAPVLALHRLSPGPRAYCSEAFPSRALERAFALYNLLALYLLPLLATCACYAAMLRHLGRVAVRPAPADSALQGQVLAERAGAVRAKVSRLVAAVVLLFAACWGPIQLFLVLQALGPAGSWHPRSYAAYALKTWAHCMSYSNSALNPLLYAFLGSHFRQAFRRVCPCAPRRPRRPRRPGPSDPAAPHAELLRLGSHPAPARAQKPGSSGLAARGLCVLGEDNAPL
# D(2) dopamine receptor (Homo sapiens), sequence (P14416 whole entry, looked up): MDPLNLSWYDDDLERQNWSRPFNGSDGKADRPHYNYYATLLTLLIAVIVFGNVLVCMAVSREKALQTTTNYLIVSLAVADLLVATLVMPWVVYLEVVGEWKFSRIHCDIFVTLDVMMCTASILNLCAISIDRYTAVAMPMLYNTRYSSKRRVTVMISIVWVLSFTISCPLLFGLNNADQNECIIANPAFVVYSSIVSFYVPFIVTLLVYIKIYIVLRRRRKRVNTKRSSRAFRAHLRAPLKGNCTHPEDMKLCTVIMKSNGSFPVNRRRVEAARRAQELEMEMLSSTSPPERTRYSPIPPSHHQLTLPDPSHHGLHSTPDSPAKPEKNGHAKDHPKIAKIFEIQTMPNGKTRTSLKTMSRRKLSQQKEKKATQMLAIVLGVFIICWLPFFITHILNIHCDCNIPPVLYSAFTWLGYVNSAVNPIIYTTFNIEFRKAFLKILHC
# Gonadotropin-releasing hormone receptor (Homo sapiens), sequence (P30968 whole entry, looked up): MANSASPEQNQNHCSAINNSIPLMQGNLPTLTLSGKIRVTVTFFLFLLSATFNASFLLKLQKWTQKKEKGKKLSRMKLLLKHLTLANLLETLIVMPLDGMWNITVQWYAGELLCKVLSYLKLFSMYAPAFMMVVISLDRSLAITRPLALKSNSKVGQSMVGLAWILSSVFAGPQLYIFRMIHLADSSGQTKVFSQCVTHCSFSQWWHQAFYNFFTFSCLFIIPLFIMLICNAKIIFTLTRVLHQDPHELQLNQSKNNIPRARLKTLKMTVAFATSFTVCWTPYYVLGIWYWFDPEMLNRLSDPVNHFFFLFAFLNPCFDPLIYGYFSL
# 5-hydroxytryptamine receptor 2A (Homo sapiens), sequence (P28223 whole entry, looked up): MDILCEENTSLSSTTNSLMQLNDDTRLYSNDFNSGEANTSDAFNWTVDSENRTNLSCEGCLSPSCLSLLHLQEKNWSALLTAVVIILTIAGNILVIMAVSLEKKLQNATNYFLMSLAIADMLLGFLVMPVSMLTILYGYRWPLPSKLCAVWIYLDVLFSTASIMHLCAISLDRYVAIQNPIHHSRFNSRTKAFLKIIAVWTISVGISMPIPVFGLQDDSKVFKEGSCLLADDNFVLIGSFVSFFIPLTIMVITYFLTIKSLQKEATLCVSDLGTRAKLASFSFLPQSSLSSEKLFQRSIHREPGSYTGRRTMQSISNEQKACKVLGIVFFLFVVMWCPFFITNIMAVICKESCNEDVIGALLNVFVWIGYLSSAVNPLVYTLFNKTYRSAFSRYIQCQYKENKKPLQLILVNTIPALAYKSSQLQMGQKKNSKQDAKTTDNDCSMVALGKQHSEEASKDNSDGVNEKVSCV
# Muscarinic acetylcholine receptor M1 (Homo sapiens), sequence (P11229 whole entry, looked up): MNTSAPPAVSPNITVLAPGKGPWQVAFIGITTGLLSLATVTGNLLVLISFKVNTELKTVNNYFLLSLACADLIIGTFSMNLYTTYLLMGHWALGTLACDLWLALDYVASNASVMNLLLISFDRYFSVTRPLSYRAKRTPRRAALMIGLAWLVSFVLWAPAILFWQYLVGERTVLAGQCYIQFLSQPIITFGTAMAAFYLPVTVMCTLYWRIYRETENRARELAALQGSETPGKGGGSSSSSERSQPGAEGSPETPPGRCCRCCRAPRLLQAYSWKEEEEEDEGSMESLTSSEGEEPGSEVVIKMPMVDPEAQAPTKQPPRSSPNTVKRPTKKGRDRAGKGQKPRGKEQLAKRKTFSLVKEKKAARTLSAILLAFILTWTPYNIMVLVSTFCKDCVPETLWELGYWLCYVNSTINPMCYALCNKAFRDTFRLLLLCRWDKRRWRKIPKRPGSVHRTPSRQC
structure (smiles),measurement,setting,value
CC(=O)Nc1ccc(C)c(Cl)c1,Potency,[1],inactive
same,Potency,[2],inactive
same,Potency,[3],inactive
same,outcome,[4],inactive
same,outcome,[5],inactive
same,Potency,[6],inactive
same,Potency,[7],inactive
same,Potency,[8],inactive
same,Potency,[9],inactive
same,Potency,[10],inactive
same,Potency,[11],inactive
same,Potency,[12],inactive
same,Potency,[13],inactive
same,Potency,[14],inactive
same,Potency,[15],inactive
same,Potency,[16],inactive
same,Potency,[17],inactive
same,Potency,[18],inactive
CC(C)(O)c1coc(S(=O)(=O)NC(=O)Nc2c3c(cc4c2CCC4)CCC3)c1,Potency,[1],inactive
same,Potency,[2],61.1 µM (active)
same,Potency,[3],inactive
same,outcome,[4],inactive
same,outcome,[5],inactive
same,Potency,[6],inactive
same,Potency,[7],inactive
same,Potency,[8],inactive
same,Potency,[9],inactive
same,Potency,[10],inactive
same,Potency,[11],inactive
same,Potency,[12],inactive
same,Potency,[13],inactive
same,Potency,[14],inactive
same,Potency,[17],inactive
same,Potency,[19],inactive
same,Potency,[20],inactive
same,Potency,[18],inactive
CC(C)(C)C(=O)Oc1ccc(S(=O)(=O)Nc2ccccc2C(=O)NCC(=O)O)cc1,Potency,[1],inactive
same,Potency,[2],inactive
same,Potency,[3],inactive
same,outcome,[4],inactive
same,outcome,[5],inactive
same,Potency,[6],inactive
same,Potency,[7],inactive
same,Potency,[8],inactive
same,Potency,[9],inactive
same,Potency,[10],inactive
same,Potency,[11],inactive
same,Potency,[12],inactive
same,Potency,[13],inactive
same,Potency,[14],inactive
same,Potency,[15],inactive
same,Potency,[17],inactive
same,Potency,[19],inactive
same,Potency,[20],inactive
same,Potency,[18],inactive
CC1=C(C)C(=O)C(C(CCCCCC(=O)O)c2ccccc2)=C(C)C1=O (stereo not drawn),Potency,[1],inactive
same,Potency,[2],inactive
same,Potency,[3],inactive
same,outcome,[4],inactive
same,outcome,[5],inactive
same,Potency,[6],inactive
same,Potency,[7],inactive
same,Potency,[8],inactive
same,Potency,[9],inactive
same,Potency,[10],inactive
same,Potency,[11],inactive
same,Potency,[12],inactive
same,Potency,[13],inactive
same,Potency,[14],inactive
same,Potency,[15],inactive
same,Potency,[17],inactive
same,Potency,[20],inactive
same,Potency,[18],inactive
OCC(O)c1ccccc1 (stereo not drawn),Potency,[1],inactive
same,Potency,[2],inactive
same,Potency,[3],inactive
same,outcome,[4],inactive
same,outcome,[5],inactive
same,Potency,[6],inactive
same,Potency,[7],inactive
same,Potency,[8],inactive
same,Potency,[9],inactive
same,Potency,[10],inactive
same,Potency,[11],inactive
same,Potency,[12],inactive
same,Potency,[13],inactive
same,Potency,[14],inactive
same,Potency,[16],inactive
same,Potency,[17],inactive
same,Potency,[20],inactive
same,Potency,[18],inactive
Cc1nc2n(c(=O)c1CCN1CCC(c3noc4cc(F)ccc34)CC1)CCC[C@H]2O,"activity change, negative = cytotoxicity",[1],0.553% [at 19 µM]
same,"activity, positive = activation",[2],1.67% [at 19 µM]
same,activity change,[3],"-1.01% [at 11.8 µM, active compounds read high]"
same,activation,[4],2.67% [at 15.8 µM]
same,activation,[5],-0.871% [at 11.8 µM]
same,activation,[6],-1.61% [at 13.5 µM]
same,activation,[7],-1.62% [at 13.6 µM]
same,"activity change, negative = cytotoxicity",[8],-2.44% [at 13.5 µM]
same,"activity change, negative = cytotoxicity",[9],3.38% [at 13.5 µM]
same,"activity change, negative = cytotoxicity",[10],-16.9% [at 13.5 µM]
same,activation,[11],-2.71% [at 13.5 µM]
same,activation,[12],-9.85% [at 15.9 µM]
same,Potency,[13],4.48 µM (active)
same,activation,[14],-0.822% [at 15.8 µM]
same,"activity change, negative = inhibition",[17],-0.824% [at 19 µM]
same,Potency,[19],inactive
same,activation,[20],-27% [at 19 µM]
same,Potency,[18],0.0326 µM (active)
O=C(CO)[C@@H](O)[C@H](O)[C@H](O)CO,Potency,[1],inactive
same,Potency,[2],inactive
same,Potency,[3],inactive
same,outcome,[4],inactive
same,outcome,[5],inactive
same,Potency,[6],inactive
same,Potency,[7],inactive
same,Potency,[8],inactive
same,Potency,[9],inactive
same,Potency,[10],inactive
same,Potency,[11],inactive
same,Potency,[12],inactive
same,Potency,[13],inactive
same,Potency,[14],inactive
same,Potency,[15],inactive
same,Potency,[16],inactive
same,Potency,[17],inactive
same,Potency,[20],inactive
same,Potency,[18],inactive
